This is part of a sample that, as a whole, favours compounds with a hit. Of some 83,000 tested, about 20% had one in any assay.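 How to read the values: 0–100, growth inhibition (40 = 60% inhibited); 0, no net growth; -100 to 0, cell death (-40 = 40% of starting cells died; -100 = all dead).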 Values without a mark were called inactive. The source made the active and inactive calls. Rule for the calls: active = growth percent below 10; inactive = the rest.
What was measured:
Experiment in all cases: NCI-60 one-dose screen, 48 h (100 = growth as untreated, 0 = no growth, -100 = all killed)
Conditions in all cases: 10 µM unless noted
NCI-H23 lung = system: NCI-H23 lung
NCI-H226 lung = system: NCI-H226 lung
NCI-H322M lung = system: NCI-H322M lung
HOP-62 NSCLC = system: HOP-62 NSCLC
NCI-H460 lung = system: NCI-H460 lung
HOP-92 NSCLC = system: HOP-92 NSCLC
NCI-H522 lung = system: NCI-H522 lung
A549/ATCC NSCLC = system: A549/ATCC NSCLC
786-0 renal = system: 786-0 renal
COLO 205 colon = system: COLO 205 colon
DU-145 prostate = system: DU-145 prostate
K-562 leukemia = system: K-562 leukemia
MALME-3M melanoma = system: MALME-3M melanoma
MDA-MB-231 breast = system: MDA-MB-231 breast
RXF 393 renal = system: RXF 393 renal
SF-268 CNS = system: SF-268 CNS
SF-295 CNS = system: SF-295 CNS
SF-539 CNS = system: SF-539 CNS
UACC-257 melanoma = system: UACC-257 melanoma
M14 melanoma = system: M14 melanoma

SMILES	growth (NCI-H23 lung)	growth (NCI-H226 lung)	growth (NCI-H322M lung)	growth (HOP-62 NSCLC)	growth (NCI-H460 lung)	growth (HOP-92 NSCLC)	growth (NCI-H522 lung)	growth (A549/ATCC NSCLC)	growth (786-0 renal)	growth (COLO 205 colon)	growth (DU-145 prostate)	growth (K-562 leukemia)	growth (MALME-3M melanoma)	growth (MDA-MB-231 breast)	growth (RXF 393 renal)	growth (SF-268 CNS)	growth (SF-295 CNS)	growth (SF-539 CNS)	growth (UACC-257 melanoma)	growth (M14 melanoma)
CN(C)c1ccc(/C=C(\C#N)c2nc3ccccc3s2)cc1	102%	101%	86.8%	116%	103%	104%	92.7%	105%	96.8%	123%	120%	119%	111%	106%	116%	102%	92.9%	100%	93.5%	110%
O=c1c(/C=C/c2ccco2)nnc(SCCN2CCOCC2)n1/N=C/c1ccc([N+](=O)[O-])cc1	91%	85.5%	113%	101%	103%	90.5%	86.5%	99.4%	95.2%	112%	111%	93.3%	95.9%	103%	87.6%	96.5%	107%	94%	94.1%	99.9%
COC1=CC(=O)C(OC)=C(OC)C1=O	90.5%	86.7%	94.2%	92.6%	96.6%	109%	100%	114%	93.4%	114%	106%	63.9%	92.1%	86%	111%	94.3%	99.3%	90.7%	107%	93.2%
O=C1/C(=C\c2cn(C(=O)c3ccc(Cl)cc3)c3ccccc23)c2ccccc2N1c1c(Cl)cccc1Cl	97.2%	94.9%	112%	94.2%	111%	79.9%	90.9%	110%	90.7%	123%	120%	115%	106%	103%	151%	99.9%	127%	104%	123%	104%
COCCOC(=O)C1=C(C)NC(=S)NC1c1ccc2c(c1)OCO2 (stereo not given)	96.2%	90.2%	101%	98%	112%	108%	94.3%	101%	107%	117%	108%	91.8%	108%	105%	101%	97.4%	105%	99.2%	90.2%	104%
Cc1ccc(/C=C2\Oc3cc(OCC(=O)c4ccc(Cl)cc4)ccc3C2=O)cc1	90.1%	109%	103%	104%	120%	88.2%	103%	90.1%	107%	111%	112%	95.2%	90%	107%	99.5%	119%	114%	103%	98.1%	102%
Nc1cc(-c2nc3sccn3c2-c2ccnc(NCCCNS(=O)(=O)c3ccc(F)cc3)n2)ccc1F	63.5%	50.7%	69.9%	78.1%	47.4%	96.9%	48%	41.4%	61.3%	32.4%	58.6%	26.8%	37.1%	62.5%	52.1%	62%	67.5%	73.2%	57.9%	31%
CN1CCN(Cc2ccc(NC(=O)c3cncc(C#Cc4cncc5nccnc45)c3)cc2C(F)(F)F)CC1	33.8%	5.97% (active)	43.6%	53.5%	34.5%	-11.9% (active)	43.8%	70.8%	73.1%	2.52% (active)	47.7%	10.4%	-17.7% (active)	26.9%	28.1%	58.9%	70.7%	26.9%	35.5%	9.82% (active)
